What was measured:
ETS1 [1] = target: T1, ETS1 (UniProt P14921); experiment: ETS1 binding intensity (PBM fluorescence), ETS1 alone (arbitrary fluorescence units); higher = stronger binding; conditions: ETS1 concentration 1 nM; RUNX1 concentration 0 nM
T1 sequence: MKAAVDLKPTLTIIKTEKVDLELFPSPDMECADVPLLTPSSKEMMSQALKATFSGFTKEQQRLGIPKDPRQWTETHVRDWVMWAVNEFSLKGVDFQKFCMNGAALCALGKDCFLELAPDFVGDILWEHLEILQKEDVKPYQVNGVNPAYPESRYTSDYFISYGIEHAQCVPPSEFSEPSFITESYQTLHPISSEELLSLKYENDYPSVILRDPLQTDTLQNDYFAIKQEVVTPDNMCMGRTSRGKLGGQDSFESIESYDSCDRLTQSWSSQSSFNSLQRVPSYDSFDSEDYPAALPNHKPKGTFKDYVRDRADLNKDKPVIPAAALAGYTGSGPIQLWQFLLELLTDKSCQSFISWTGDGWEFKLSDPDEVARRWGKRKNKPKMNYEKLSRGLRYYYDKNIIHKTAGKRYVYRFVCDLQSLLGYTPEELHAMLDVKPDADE

RUNX1 [2] = target: RUNX1 (UniProt Q01196); experiment: RUNX1 binding intensity (PBM fluorescence), RUNX1 alone (arbitrary fluorescence units); higher = stronger binding; conditions: RUNX1 concentration 2 nM; ETS1 concentration 0 nM
Sequence of RUNX1 (Q01196 whole entry): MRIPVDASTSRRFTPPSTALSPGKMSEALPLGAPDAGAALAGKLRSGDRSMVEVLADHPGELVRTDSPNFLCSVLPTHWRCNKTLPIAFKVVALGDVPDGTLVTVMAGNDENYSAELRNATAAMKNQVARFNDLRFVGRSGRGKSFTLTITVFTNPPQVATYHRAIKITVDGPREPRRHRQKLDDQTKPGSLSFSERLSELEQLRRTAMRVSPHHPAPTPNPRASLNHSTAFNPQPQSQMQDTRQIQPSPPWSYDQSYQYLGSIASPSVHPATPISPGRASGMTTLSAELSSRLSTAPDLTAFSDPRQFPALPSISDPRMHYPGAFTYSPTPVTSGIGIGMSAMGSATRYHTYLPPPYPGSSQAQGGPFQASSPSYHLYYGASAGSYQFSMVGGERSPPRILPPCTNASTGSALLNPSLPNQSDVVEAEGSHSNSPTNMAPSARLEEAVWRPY
Experimental: (§1)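 Cooperative gcPBM on 36-bp genomic probes with neighbouring ETS1 and RUNX1 sites. Recombinant human RUNX1 (2 nM) was incubated alone or with ETS1 (25 nM) and detected with anti-RUNX1 antibody plus Alexa488 secondary. Values are medians over 4 replicate spots; the RUNX1+ETS1 data were normalised to the RUNX1-only data. The probes sit in constant array flanks that are not printed.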

ETS1 [3] = target: T1, ETS1; experiment: ETS1 binding intensity (PBM fluorescence) in presence of RUNX1, normalised to ETS1-only experiment (arbitrary fluorescence units); higher = stronger binding; conditions: ETS1 concentration 1 nM; RUNX1 concentration 25 nM
RUNX1 [4] = target: RUNX1 (UniProt Q01196); experiment: RUNX1 binding intensity (PBM fluorescence) in presence of ETS1, normalised to RUNX1-only experiment (arbitrary fluorescence units); higher = stronger binding; conditions: RUNX1 concentration 2 nM; ETS1 concentration 25 nM
Experimental: as §1
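Throughout, for RUNX1 binding intensity (PBM fluorescence) in presence of ETS1, normalised to RUNX1-only experiment: Full-length recombinant human ETS1 or RUNX1 bound to double-stranded 36-bp genomic probes on microarrays, detected by protein-specific primary antibody and Alexa488 secondary, spot fluorescence as median of four replicate spots.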
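Throughout, for RUNX1 binding intensity (PBM fluorescence), RUNX1 alone: Full-length recombinant human RUNX1 bound to double-stranded 36-bp genomic probes on a high-density microarray, scored as Alexa488 fluorescence per spot via anti-RUNX1 antibody, median of four replicate spots.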

Sequence | ETS1 binding intensity (ETS1 [1]) | RUNX1 binding intensity (RUNX1 [2]) | ETS1 binding intensity (ETS1 [3]) | RUNX1 binding intensity (RUNX1 [4])
GGGGCTGTGCTTCCGGCTGTTTGTGCGGTTTTGTGC | 1650 | 1520 | 6750 | 4340
AGGGCATTTCCTTTGGGGCTGGTGGTCACGGACAAC | 471 | 723 | 381 | 1430
CCACTGCCGGAAGGGGAACTGTGGGGGTGCGCGAGT | 1110 | 820 | 963 | 1040
GCGAGACGCGGAAGAGGCTTGCGGTTGACCAAAGAA | 407 | 1830 | 2010 | 4310
CTCTCTGGGCGGAAGGAACGCGGTCACCCTGAGAAA | 547 | 833 | 968 | 871
GCAAGGCAACAGGAAATTGTGGGGAAATTTTAAAAA | 3930 | 770 | 6190 | 1070
ACACCGGAAGCCCAACAGCATGCCGAGTAACCACCC | 1120 | 864 | 1170 | 1310
CGCCTCATTTCCTGTGCAACTGCGGTAAAAATAGGA | 1860 | 1630 | 5000 | 4630
TGTGAACTGACAGGATGTGGTACAAGGCTTACAAAG | 4830 | 730 | 8820 | 1780
ATCTCCACATCCTCCCCATCGACCGCATGGTTTACC | 439 | 1970 | 653 | 3450
GTTCAGCGGACGGCTTCCTGCGGCTTGCTGGGGCCG | 361 | 724 | 462 | 1000
GGCTTCCGCCGCCACCACTGCCCCTCAACCGCCACG | 518 | 1110 | 601 | 2040
TCCAGGATGTGGGATGCCGTGCTGTACCGCATGTCA | 498 | 652 | 1030 | 1160
CTAACCCTGCTTCCTCTTAGTGGTTTCCCCCAACCT | 616 | 1620 | 793 | 3220
